14-3-3 PPI = alters human 14-3-3 gamma binding to Raf peptide | P61981 | FP, 14-3-3gamma / TMR-pS259-Raf peptide binding | inhibition, % at 40 µM | 160,000 compounds, 0.19% hits; in the data active = inhibition above about 30%;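 note: 0% = protein plus tracer without compound and 100% = blank with tracer alone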
Target sequence (P61981 whole entry, looked up): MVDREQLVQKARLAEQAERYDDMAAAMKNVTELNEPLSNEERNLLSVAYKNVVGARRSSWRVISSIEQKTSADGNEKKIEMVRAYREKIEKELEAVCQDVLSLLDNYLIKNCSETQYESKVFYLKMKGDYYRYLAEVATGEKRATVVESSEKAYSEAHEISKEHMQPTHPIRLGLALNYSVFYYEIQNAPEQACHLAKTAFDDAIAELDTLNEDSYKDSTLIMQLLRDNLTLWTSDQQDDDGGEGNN
* = called active by the depositor. The entries come from a sample that favours hits as a whole.

For CCOc1cc(C2Nc3ccccc3-c3nnc(SC)nc3O2)cc(Br)c1OCC (centres undefined) the results were 14-3-3 PPI -106.
Screening O=C(CCCn1c(=S)[nH]c2ccc(Br)cc2c1=O)N1CCOCC1 returned 14-3-3 PPI -7.
For COc1cccc(CNc2cccc3cccnc23)c1O the results were 14-3-3 PPI -13.
For C=CCSc1nnc2c(n1)OC(c1ccc([N+](=O)[O-])cc1)Nc1ccccc1-2 (centres undefined) the results were 14-3-3 PPI -41.
Screening CCC1=C(C)C(c2ccccc2)NC(=S)N1 (centres undefined) returned 14-3-3 PPI 2.
`COc1cccc(C2C3=C(CC(C)(C)CC3=O)Nc3nc(SCc4cccnc4)[nH]c(=O)c32)c1` (centres undefined) gave 14-3-3 PPI -9.
For O=C(NC1CCCCCC1)c1c(O)c2ccccc2[nH]c1=O the results were 14-3-3 PPI -6.
`CC(C)CCNC(=O)C1CCN(c2nc3cc(Cl)ccc3s2)CC1` gave 14-3-3 PPI -4.
`CCOC(=O)c1c(N)n(C2CC2)c2nc3ccccc3nc12` gave 14-3-3 PPI -13.
`CCC(C)OC(=O)C1=C(C)NC2=C(C(=O)CC(c3ccccc3)C2)C1c1cc(OC)c(OC)cc1Br` (centres undefined) gave 14-3-3 PPI 39*.
For CC(C)C1=CC23CCC4C(C)(C(=O)O)CCCC4(C)C2CC1C1C(=O)OC(=O)C13 (centres undefined) the results were 14-3-3 PPI 47*.
For COc1cccc(-c2cc(C(=O)Nc3cc(Cl)ccc3OC)no2)c1 the results were 14-3-3 PPI -16.
For CC1=C(C(=O)OCCOc2ccccc2)C(c2cccc([N+](=O)[O-])c2)NC(=O)N1 (centres undefined) the results were 14-3-3 PPI 34*.
Cc1ccccc1N(C)S(=O)(=O)c1ccc2[nH]cc(C(=O)NCC3CCCO3)c(=O)c2c1 (centres undefined) was read as 14-3-3 PPI -6.
CCOCCCNCc1ccc([N+](=O)[O-])cc1 was read as 14-3-3 PPI 8.
For COc1cc(NCCCC(C)N)c2ncccc2c1 (centres undefined) the results were 14-3-3 PPI 70*.
Screening COc1cc(OC)cc(C(=O)Nc2cccc(Oc3ccc(C(=O)O)c(C(=O)O)c3)c2)c1 returned 14-3-3 PPI -13.
For COc1cc(C=Nc2ccc(NC(C)=O)cc2)cc(OC)c1OC the results were 14-3-3 PPI -1.
Screening CNc1cc(Nc2ccc(C)cc2)c2c3c(onc13)-c1ccccc1C2=O returned 14-3-3 PPI -89.
CN(c1ccc(F)cc1)S(=O)(=O)c1ccc2[nH]cc(C(=O)NCc3ccccn3)c(=O)c2c1 was read as 14-3-3 PPI active.
For O=C(NCc1ccccn1)C1CCN(S(=O)(=O)c2cccs2)CC1 the results were 14-3-3 PPI 8.
For CCSc1nnc2c(n1)OC(c1cc3c(cc1Cl)OCO3)Nc1ccccc1-2 (centres undefined) the results were 14-3-3 PPI 21.
O=C(NCC1CCCO1)C1c2ccccc2C(=O)N1CCc1ccccc1 (centres undefined) was read as 14-3-3 PPI -4.
Screening Fc1cccc(C2C=C(c3ccc(Cl)cc3)Nc3nnnn32)c1 (centres undefined) returned 14-3-3 PPI -1.
Screening Cc1cc([N+](=O)[O-])nn1CC(=O)Nc1cc(Oc2cccc(Cl)c2)cc([N+](=O)[O-])c1 returned 14-3-3 PPI 1.
Screening CCOC(=O)SC1=N/C(=C\c2ccc(N(C)C)cc2)C(=O)S1 returned 14-3-3 PPI -63.
`Fc1ccccc1C1C=C(c2cccnc2)Nc2nc3ccccc3n21` (centres undefined) gave 14-3-3 PPI 47*.
Screening O=C(Nc1ccc(N2S(=O)(=O)c3ccccc3S2(=O)=O)cc1)c1cccs1 returned 14-3-3 PPI -12.
Cc1cc(O)c(C=Nc2ccc(C(=O)O)cc2)c(C)c1Cl was read as 14-3-3 PPI 3.
Screening CCN(CC)c1ccc2cc(C(=O)Nc3ccccn3)c(=O)oc2c1 returned 14-3-3 PPI 7.
For FC(F)(F)c1ccccc1CN1CCN(Cc2ccccc2C(F)(F)F)CC1 the results were 14-3-3 PPI -7.
`CCOC(=O)c1c(NC(=O)c2cccs2)sc2c1CCC(CC)C2` (centres undefined) gave 14-3-3 PPI -9.
For C(=Cc1ccccc1)CSc1ncnc2c1oc1ccccc12 the results were 14-3-3 PPI -9.
Screening O=c1c2cc3c(cc2[nH]c(=S)n1CCCN1CCCC1)OCO3 returned 14-3-3 PPI -15.
Screening CCN(CC)c1ccc2cc(C(=O)c3cc4ccc(N(CC)CC)cc4oc3=O)c(=O)oc2c1 returned 14-3-3 PPI 77*.
O=C(C[n+]1ccc2ccccc2c1)c1ccccc1 was read as 14-3-3 PPI 45*.
Cc1cc(C)c(Cc2c(C)nc3c(C(=O)n4ccnc4)cnn3c2C)c(C)c1 was read as 14-3-3 PPI -9.
Screening O=[N+]([O-])c1cccc(NCc2cccs2)c1 returned 14-3-3 PPI 0.
Screening COc1ccc(C2=NN(c3ccccc3)C(c3ccc(OC)cc3)C2)cc1 (centres undefined) returned 14-3-3 PPI -34.
Cc1ccc(N=Cc2cc(Cl)cc([N+](=O)[O-])c2O)c(O)c1 was read as 14-3-3 PPI -52.
`Cc1ccc(S(=O)(=O)Nc2cc(C(=O)NCCc3ccccc3)ccc2N2CCCC2)cc1` gave 14-3-3 PPI -21.
O=C1C2C3C=CC(C3)C2C(=O)N1c1ccc(N2CCN(c3ccccc3Cl)CC2)c([N+](=O)[O-])c1 (centres undefined) was read as 14-3-3 PPI 8.
Screening Cc1cc([N+](=O)[O-])ccc1NC(=O)c1ccc(F)cc1 returned 14-3-3 PPI 4.
`COc1ccc(C(=O)Nc2ccc3c(c2)OC(F)(F)O3)cc1OC` gave 14-3-3 PPI 2.
Screening O=C(Cn1cc2c(n1)CCCC2)NCc1ccccn1 returned 14-3-3 PPI 67*.
Screening CCOc1ccc(NC2=CC(=NS(=O)(=O)c3ccc(CC)cc3)c3ccccc3C2=O)cc1 returned 14-3-3 PPI -7.

Source: PubChem (Emory University Molecular Libraries Screening Center)
